Experimental data from PubChem BioAssay AID1159580 (chemical genetic matrix, 2015).
Where “and” joins values, the source holds several entries; their conditions need not be identical. Equal entries are not always repeated. The campaign covered roughly 5,500 compounds. About 2,000 (36%) were called active. Roughly 18% stayed inconclusive and do not appear here. Rule as the data show it: active = normalized growth mostly below about 0.91 (no sharp cut-off); inconclusive = no clear call, values can overlap the other calls; inactive = mostly above about 0.92. The list shows a part of the results.

Experiment: chemical genetic growth profiling, strain panel (AID 1159580);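 also: tested at 20 µM; growth read once vehicle control cultures reached saturation at 30 °C; 1 = growth at the plate median or of vehicle wells; lower values mean less growth of the strain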
Conditions: S. cerevisiae deletion strains, growth OD

Measured: normalized growth

COS(C)(=O)=O
inactive: locus YAL013W, strain DEP1, stronger effect = lower value 1 | locus YAL021C, strain ccr4, stronger effect = lower value 0.997 | locus YAL026C, strain drs2, stronger effect = lower value 1 | locus YAL030W, strain snc1, stronger effect = lower value 0.996 | locus YBL061C, strain skt5, stronger effect = lower value 0.992 | locus YBR009C, strain hhf1, stronger effect = lower value 1 | locus YBR021W, strain FUR4, stronger effect = lower value 1 | locus YBR023C, strain chs3, stronger effect = lower value 0.994 | locus YBR171W, strain sec66, stronger effect = lower value 0.978 | locus YBR229C, strain ROT2, stronger effect = lower value 1.01 | locus YBR231C, strain swc5, stronger effect = lower value 0.969 | locus YBR279W, strain paf1, stronger effect = lower value 1 | locus YCL011C, strain gbp2, stronger effect = lower value 1.02 | locus YCL016C, strain dcc1, stronger effect = lower value 1 | locus YCL029C, strain bik1, stronger effect = lower value 1.02 | locus YCL069W, strain vba3, stronger effect = lower value 1 | locus YCR088W, strain abp1, stronger effect = lower value 0.993 | locus YDL005C, strain med2, stronger effect = lower value 0.979 | locus YDL035C, strain GPR1, stronger effect = lower value 1.02 | locus YDL040C, strain nat1, stronger effect = lower value 0.993 | locus YDL074C, strain BRE1, stronger effect = lower value 0.986 | locus YDL101C, strain DUN1, stronger effect = lower value 1 | locus YDL134C, strain PPH21, stronger effect = lower value 1 | locus YDL185W, strain tfp1, stronger effect = lower value 1.01 | locus YDL192W, strain arf1, stronger effect = lower value 1.01 | locus YDR001C, strain nth1, stronger effect = lower value 0.997 | locus YDR069C, strain doa4, stronger effect = lower value 1.01 | locus YDR101C, strain arx1, stronger effect = lower value 1.01 | locus YDR137W, strain rgp1, stronger effect = lower value 1.02 | locus YDR150W, strain NUM1, stronger effect = lower value 1 | locus YDR159W, strain sac3, stronger effect = lower value 0.944 | locus YDR162C, strain NBP2, stronger effect = lower value 0.993 | locus YDR195W, strain ref2 0.948 | locus YDR297W, strain sur2, stronger effect = lower value 0.982 | locus YDR318W, strain mcm21, stronger effect = lower value 1.03 | locus YDR334W, strain swr1, stronger effect = lower value 0.988 | locus YDR335W, strain msn5, stronger effect = lower value 1 | locus YDR388W, stronger effect = lower value 1.01 | locus YDR392W, strain spt3, stronger effect = lower value 0.947 | locus YDR502C, strain sam2, stronger effect = lower value 0.994 | locus YEL003W, strain gim4, stronger effect = lower value 0.989 | locus YEL037C, strain rad23, stronger effect = lower value 1 | locus YEL061C, strain CIN8 (second series), stronger effect = lower value 0.998 | locus YEL061C, strain CIN8, stronger effect = lower value 1.01 | locus YER015W, strain faa2, stronger effect = lower value 1.02 | locus YER016W, strain bim1, stronger effect = lower value 0.98 | locus YER110C, stronger effect = lower value 1.02 | locus YER111C, strain swi4, stronger effect = lower value 0.998 | locus YER155C, strain BEM2 (second series), stronger effect = lower value 0.976 | locus YER155C, strain BEM2, stronger effect = lower value 1.01 | locus YER167W, strain BCK2, stronger effect = lower value 1.02 | locus YFR010W, strain ubp6, stronger effect = lower value 0.995 | locus YGL078C, strain dbp3, stronger effect = lower value 0.999 | locus YGL086W, strain mad1, stronger effect = lower value 1.02 | locus YGL167C, strain pmr1, stronger effect = lower value 0.997 | locus YGL173C, strain kem1, stronger effect = lower value 1 | locus YGL227W, strain vid30, stronger effect = lower value 0.978 | locus YGL240W, strain doc1, stronger effect = lower value 0.957 | locus YGL248W, strain PDE1, stronger effect = lower value 1 | locus YGL253W, strain hxk2, stronger effect = lower value 1 | locus YGR078C, strain PAC10, stronger effect = lower value 0.986 | locus YGR135W, strain pre9, stronger effect = lower value 0.966 | locus YGR229C, strain SMI1, stronger effect = lower value 0.993 | locus YGR252W, strain gcn5, stronger effect = lower value 1.02 | locus YHR013C, strain ard1, stronger effect = lower value 1 | locus YHR027C, strain rpn1, stronger effect = lower value 0.983 | locus YHR030C, strain SLT2, stronger effect = lower value 1.01 and 1 | locus YHR079C, strain IRE1 (second series), stronger effect = lower value 1.02 | locus YHR079C, strain IRE1, stronger effect = lower value 0.999 | locus YHR094C, strain hxt1, stronger effect = lower value 1.02 | locus YHR129C, strain ARP1, stronger effect = lower value 1.01 | locus YHR142W, strain chs7, stronger effect = lower value 1.01 | locus YHR200W, strain rpn10, stronger effect = lower value 1.02 | locus YIL066C, strain RNR3, stronger effect = lower value 1.04 | locus YIL073C, strain SPO22, stronger effect = lower value 1.09 | locus YIL125W, strain kgd1, stronger effect = lower value 1.02 | locus YIR030C, strain dcg1, stronger effect = lower value 1.02 | locus YJL092W, strain hpr5, stronger effect = lower value 1 | locus YJL095W, strain BCK1 (second series), stronger effect = lower value 0.995 | locus YJL095W, strain BCK1, stronger effect = lower value 1 | locus YJL115W, strain asf1, stronger effect = lower value 0.982 | locus YJL129C, strain trk1, stronger effect = lower value 0.971 | locus YJL134W, strain LCB3, stronger effect = lower value 1.01 | locus YJL154C, strain vps35, stronger effect = lower value 0.988 | locus YJL164C, strain tpk1, stronger effect = lower value 0.996 | locus YJL166W, strain qcr8, stronger effect = lower value 1 | locus YJL168C, strain set2, stronger effect = lower value 1.02 | locus YJL187C, strain SWE1 (second series), stronger effect = lower value 1 | locus YJL187C, strain SWE1, stronger effect = lower value 0.992 | locus YJR043C, strain POL32, stronger effect = lower value 1.03 | locus YJR066W, strain TOR1, stronger effect = lower value 0.974
